From the supplement of paper PMC6555819

Tests used:
Experiment in all cases: PBM binding z-score (relative to random genomic background probes); higher = stronger binding; sequences stand for … in GC…GCGATTGACAGCGTAGAATGAAGG
[1] = tested on: RARb homodimer (NR concentration 270 nM)
Summary of the method: (§1)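 Custom Agilent 4×180K protein-binding microarrays carried double-stranded probes. Their 34-nt variable regions held direct-repeat seeds, single-nucleotide variants, half-site ablations and random human genomic background sequences. Arrays were incubated 1 h with ligand-free nuclear receptor dimers in PBS pH 7.4, 2% milk, 0.02% Triton X-100, 1 mM DTT, 0.2 mg/mL BSA and 0.4 mg/ml salmon testes DNA. Antibodies against each partner (one per run) detected binding, and scanned fluorescence was regression-normalized. Binding z-scores use random background probes as reference.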

[2] = tested on: RARg:RXRa (NR concentration 270 nM, RXRa partner concentration 90 nM)
Summary of the method: as §1

[3] = tested on: RARg homodimer (NR concentration 270 nM)
Summary of the method: as §1

[4] = tested on: RXRa DBDmut IVT, anti-RXR (DBD mutation: RXRa K156A/R161A, NR concentration 90 nM)
Summary of the method: as §1

[5] = tested on: RXRa homodimer (NR concentration 180 nM)
Summary of the method: as §1

[6] = tested on: THRa:RXRa (NR concentration 90 nM, RXRa partner concentration 90 nM)
Summary of the method: as §1

[7] = tested on: THRa homodimer (NR concentration 90 nM)
Summary of the method: as §1

[8] = tested on: VDR homodimer (NR concentration 270 nM)
Summary of the method: as §1

Sequence	PBM binding z-score [1]	PBM binding z-score [2]	PBM binding z-score [3]	PBM binding z-score [4]	PBM binding z-score [5]	PBM binding z-score [6]	PBM binding z-score [7]	PBM binding z-score [8]
CAAACTAGGTCACCGGAAGGTCAAACTCCGCATG	5.43	8.28	7.24	2.46	6.33	4.6	3.44	4.04
TCTAGTTGGTCAAAGGTCACTCACTCGAAATGCG	4.78	6.5	6	2.11	7.54	3.86	2.1	3.03
TCATATAGGTAAACAGGTGTAAGTCCGTAAGTTA	0.165	0.307	0.308	1.57	0.982	0.356	0.324	0.657
